Bioassay records as filed in PubChem BioAssay.
An excerpt weighted towards active compounds, which were near 7.2% of everything screened.
SNCA expr inhib = SNCA gene expression inhibition; HEK-293 SNCA-luciferase knock-in, luminescence, 24 h; Potency, µM (highest dose often 57.2 µM), for inactives: at the top dose activity change, negative = inhibition, actives largely listed as inhibitors; hit rate 0.17% among 140,000; AID 1671194;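 also: plate controls were DMSO cells for no effect and cell-free wells for full effect; nearly all actives have a fitted effect of over 45% in size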
HEK cytotox = kills HEK 293 cells; HEK 293 viability, ATP luminescence (CellTiter-Glo), 48-72 h; Potency, µM (highest dose often 115 µM), for the others: top-dose activity change, negative = cytotoxicity, actives largely listed as inhibitors; hit rate 6.6% among 94,000; AID 1345083; also: % is scaled to controls: 0 for no effect and ±100 for the full control effect; nearly all actives have a fitted effect of over 60% in size
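HEK 293 seeded at 250 cells/well receive compound via pintool. After 48 or 72 hr at 37 degree Celsius, 5% CO2 and 95% humidity, CellTiter-Glo is dispensed and luminescence read following 10 min at room temperature.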
hNpr1 antagonist = human Npr1 receptor antagonism; P16066; HEK293 hNpr1 GloSensor cGMP, ANP-stimulated luminescence; Potency, µM (highest dose often 46.3 µM), inactives show at the highest dose activity change, negative = inhibition, actives largely listed as inhibitors; hit rate 1.6% among 76,000; calls by dose curve; also: % is scaled to controls: 0 for no effect and ±100 for the full control effect; nearly all actives have a fitted effect of over 60% in size
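Compound pre-incubated 30 min at room temperature on GloSensor-loaded HEK293 cells stably carrying hNpr1 and the pGS-40F cGMP biosensor. Stimulation uses hNppA at 0.1 nM final; luminescence is taken at baseline and 20 min post-agonist.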
NIH3T3 tox = cytotoxic compounds in NIH 3T3 cells. NIH 3T3 viability, CellTiter-Glo ATP luminescence, 48-72 h. Potency, µM (doses to about 96.7 µM), without a hit: top-dose activity change, negative = cytotoxicity, usual class: inhibitors. hit rate 4.3% among 94,000. AID 1345082; also: % is scaled to controls: 0 for no effect and ±100 for the full control effect; nearly all actives have a fitted effect of over 55% in size
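NIH 3T3 cells at 400 cells/well received 23 nL of compound by pintool and were incubated 48 or 72 h at 37 °C. Viability was read as ATP-coupled CellTiter-Glo luminescence.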
HEK293 viab = cell viability loss counter-screen; Potency, µM (highest dose often 57.1 µM), inactives show at the highest dose activity change, negative = cytotoxicity, usual class: cytotoxic; HEK-293-SNCA-luc viability, GF-AFC fluorescence, 24 h; AID 1671193; hit rate 0.12% among 150,000;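 also: 0% = DMSO-treated cells and -100% = medium-only wells without cells; nearly all actives have a fitted effect of over 30% in size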
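Cytotoxicity counterscreen: after 24 h compound treatment of genome-edited SNCA-luciferase HEK-293 cells, live-cell protease substrate GF-AFC read by fluorescence after 30 min; activity scaled between DMSO (0%) and medium-only (-100%), curves Hill-fitted.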
Luciferase inh = blocks purified firefly luciferase enzyme activity | purified P. pyralis luciferase, luminescence, biochemical | hit rate 2.5% among 76,000 | AID 1347043 | P08659 | Potency, µM (highest dose often 115 µM), hits mostly inhibitors; also: % is scaled to controls: 0 for no effect and ±100 for the full control effect; nearly all actives have a fitted effect of over 65% in size
Target sequence (P08659 whole entry, looked up): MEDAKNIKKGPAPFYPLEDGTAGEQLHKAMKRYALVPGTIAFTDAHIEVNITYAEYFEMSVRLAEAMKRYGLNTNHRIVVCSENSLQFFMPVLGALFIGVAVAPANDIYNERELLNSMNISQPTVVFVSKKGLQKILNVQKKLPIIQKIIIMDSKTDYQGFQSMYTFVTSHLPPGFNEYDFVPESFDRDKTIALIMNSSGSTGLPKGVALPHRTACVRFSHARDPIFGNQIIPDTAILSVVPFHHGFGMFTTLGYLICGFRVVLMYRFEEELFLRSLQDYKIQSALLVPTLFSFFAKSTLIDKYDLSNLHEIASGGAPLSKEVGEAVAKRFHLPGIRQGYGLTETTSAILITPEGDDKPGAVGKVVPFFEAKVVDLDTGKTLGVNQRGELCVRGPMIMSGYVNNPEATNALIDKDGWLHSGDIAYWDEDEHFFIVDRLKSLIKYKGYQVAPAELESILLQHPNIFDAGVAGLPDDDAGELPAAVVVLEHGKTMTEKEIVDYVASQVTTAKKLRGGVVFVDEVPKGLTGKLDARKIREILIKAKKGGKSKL
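Cell-free enzyme assay, 10nM P. pyralis luciferase, luciferin and ATP each at 10uM. Inhibition profiled over a 6-point titration, read as luminescence.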
NPR1 antag cnf = hNpr1 antagonism, confirmation assay. shares compounds with hNpr1 antagonist. HEK293 hNpr1 cGMP GloSensor luminescence, ANP-stimulated. Potency, µM (doses to about 57.6 µM), for the others: at the highest dose activity change, negative = inhibition, most hits filed as inhibitors. hit rate 76% among 1,400. AID 1347044; calls by dose curve; also: nearly all actives have a fitted effect of over 70% in size
Npr2 selectivity = hNpr2 antagonism, selectivity versus Npr1; shares compounds with hNpr1 antagonist; HEK293 hNpr2 GloSensor cGMP luminescence, CNP-stimulated; Potency, µM (top dose mostly 57.6 µM), for inactives: top-dose activity change, negative = inhibition, hits mostly inhibitors; hit rate 67% among 1,400; calls by dose curve; also: nearly all actives have a fitted effect of over 70% in size
FLuc inh counter = inhibits firefly luciferase, false Npr1 antagonist flag | shares compounds with hNpr1 antagonist | purified FLuc enzyme, luminescence, Km substrate | Potency, µM (doses to about 57.6 µM), without a hit: top-dose activity change, negative = inhibition, actives largely listed as inhibitors | hit rate 0.7% among 1,400 | AID 1347047; also: 0% is about no effect
GloSensor cGMP = reduces cGMP signal in GloSensor control cells | shares compounds with hNpr1 antagonist | HEK293 GloSensor cGMP, SNP-stimulated, luminescence | Potency, µM (highest dose often 57.6 µM), inactives show top-dose activity change, negative = inhibition, hits mostly inhibitors | hit rate 69% among 1,400; calls by dose curve; also: % is scaled to controls: 0 for no effect and ±100 for the full control effect; nearly all actives have a fitted effect of over 70% in size
* = called active by the depositor; i = inactive; ? = inconclusive; . = no result shown; [ ] = dose if it differs, or a comment. Unless noted, calls follow the shape of the dose curve; as a rule, active = well fitted curve in the direction sought with a large enough effect; inconclusive = small, poorly fitted or top-dose-only effect, or another doubt; inactive = no such curve, though single readings can be large; an effect the other way counts as inactive or inconclusive. Potency is read from the fitted curve at half-maximal effect.

SMILES | SNCA expr inhib | HEK cytotox | hNpr1 antagonist | NIH3T3 tox | HEK293 viab | Luciferase inh | NPR1 antag cnf | Npr2 selectivity | FLuc inh counter | GloSensor cGMP
CN(C)[S+](=O)([O-])c1ccc2c(c1)OCCN(Cc1ccc(C(F)(F)F)cc1)C2 | 12%[87.6 µM] | ? | 18µM* | 45µM* | -6%[87.6 µM] | i | 13µM* | 18µM* | -13%[86.2 µM] | 8.9µM*
N#Cc1ccc(CN2CCCC3(COc4ccccc4C(=O)N3)C2)cc1 (configuration not stated) | ? | ? | -19% | ? | 2% | i | . | . | . | .
O=C(Nc1ccc(Oc2ccccc2)cc1)O[C@@H]1CO[C@H]2[C@@H]1OC[C@@H]2NS(=O)(=O)c1ccc(Cl)cc1 | ? | 35µM* | ? | 32µM* | -14% | i | 11µM* | 12µM* | -13% | 9.7µM*
O=C(c1ccccc1)N1CCN(c2cc(-c3ccc(Cl)cc3)[nH]n2)CC1 | 10% | ? | ? | ? | 5% | i | ? | ? | 0% | ?
COc1ccc(-c2noc(CC3CCN(C(=O)CCc4cccc(OC)c4)CC3)n2)cc1 | -33% | ? | 13µM* | ? | ? | i | 22µM* | 22µM* | 0% | 17µM*
COc1ccc(CCN2CCCC(CN(C)Cc3cnc[nH]3)C2)cc1 (configuration not stated) | 29% | ? | 1% | -28% | 1% | i | . | . | . | .
Cc1ccc(C(=O)N2CCc3nc(C(C)C)nc(-c4ccc(O)cc4)c3CC2)cc1 | -7% | -7% | -17% | -12% | -28% | i | . | . | . | .
O=C(O)Cn1nc2c(cc1=O)CCCC2 | -2% | -4% | 1% | i | 3% | i | . | . | . | .
Cc1noc2c(NCc3cccnc3)cc(-c3ccc(F)cc3)nc12 | 20%[87.6 µM] | ? | 5%[70.6 µM] | ? | -18%[87.6 µM] | i | . | . | . | .
Cc1ccc(C(=O)N2CC(C(=O)NC3CCCCC3)C3(CCOCC3)C2)cc1F (configuration not stated) | -27% | 3% | 1% | i | -2% | i | . | . | . | .
COCCn1c(=O)c(C(=O)N2CCN(C(=O)c3ccc(Cl)nc3)CC2)nc2cccnc21 | -2% | i | . | 0% | 0% | . | . | . | . | .
CN(Cc1ccc(-c2ccccc2)cc1)Cc1ccc(N(C)C)cc1 | -20% | ? | -10% | -28% | 8% | i | . | . | . | .
O=C(N1CCC(c2ccccc2)CC1)C1(c2ccc(Cl)cc2)CCOCC1 | -24% | ? | . | ? | -5% | . | ? | ? | 4% | -19%
CC1=NS(=O)(=O)N(C)C=C1C(=O)OCc1nc(-c2cccc(F)c2)no1 | 3% | ? | ? | -24% | 5% | i | . | . | . | .
O=C(c1csc(N2CCN(c3ccccc3)CC2)n1)N1CCN(c2ccccn2)CC1 | -20% | -40% | 13µM* | 3% | -2% | i | 27µM* | 24µM* | 0% | 24µM*
Cc1ccc(C(=O)N2CCN(c3cc(-c4cccs4)[nH]n3)CC2)c(C)c1 | -19% | 45µM* | ? | 7.9µM* | -7% | i | 27µM* | 24µM* | 4% | 27µM*
O=C(c1ccncc1)N1C2CCC1CN(c1ccc(C(F)(F)F)cc1)C2 | -10% | ? | . | ? | -3% | . | 24µM* | 22µM* | 1% | 22µM*
COc1ccc(CNC[C@H]2Cn3c(-c4ccc(Cl)cc4)cnc3CO2)cc1 | -11%[87.6 µM] | 56µM* | 25µM* | 32µM* | -16%[87.6 µM] | i | 31µM* | 35µM* | 1%[86.2 µM] | ?
CC(C)Cc1ccc(S(=O)(=O)N(C)CC2CCOCC2)cc1 | -25% | ? | 10µM* | -28% | 7% | i | 15µM* | 14µM* | 0% | 11µM*
Cc1ccsc1C(=O)N1CCC2(CC1)N=C(c1cccc(Br)c1)NO2 | -14% | ? | 13µM* | ? | -3% | i | 27µM* | ? | 3% | 27µM*
COc1ccc(C(=O)N[C@@H]2CCC[C@@H]2C(=O)NCc2ccccc2C(F)(F)F)cc1 | 7% | -35% | -7% | -8% | -24% | i | . | . | . | .
Cc1ccccc1-c1cnc2[nH]cc(CC(=O)N3CCCC3)c2c1 | -19%[87.6 µM] | 89µM* | 3.5µM* | ? | -9%[87.6 µM] | i | 7.9µM* | 11µM* | -5%[86.2 µM] | 7µM*
CCOc1ccc(C(=O)N2CCCN(c3cc(-c4ccc(Cl)cc4)[nH]n3)CC2)cc1OCC | ? | ? | 11µM* | ? | ? | i | 15µM* | 17µM* | 5% | 15µM*
Cc1noc2c(NCc3ccccc3)cc(-c3cccnc3)nc12 | -26%[87.6 µM] | -21%[172 µM] | 7%[70.6 µM] | ? | -8%[87.6 µM] | i | . | . | . | .
COCCn1ccc2ccc(C(=O)NC3CCCc4c3[nH]c3ccccc43)cc21 (configuration not stated) | 8% | ? | 1% | ? | -9% | i | . | . | . | .
COc1cccc(-c2noc(CC3CCN(C(=O)COc4cccc(C)c4)CC3)n2)c1 | -17% | ? | 20µM* | ? | -12% | i | ? | 31µM* | 2% | 39µM*
Cc1noc([C@@H]2CN(C(=O)COc3ccc(Cl)cc3)C[C@H]2CO)n1 | -6% | i | -1% | i | 0% | i | . | . | . | .
O=C(Cc1ccc(F)cc1)N1CCC(Cc2nc(-c3ccc(F)cc3)no2)CC1 | -4% | ? | 13µM* | ? | -8% | i | 14µM* | 14µM* | 3% | 11µM*
Cc1ccc(F)c(C(CC(=O)NCc2ccco2)c2c[nH]c3ccc([N+](=O)[O-])cc23)c1 (configuration not stated) | ? | 40µM* | -29% | 32µM* | -29% | i | ? | ? | 3% | ?
